# Bioassay records: PubChem, Broad Institute
# Rows were chosen to be rich in hits. Some 3% of all compounds tested hit in one or more screens of this group.
# N-glyco inh = N-linked glycosylation inhibition. D54 ERlucT glycosylation luciferase reporter, 24 h; percent of 100 nM tunicamycin response. reporter increase, % at 12.5 µM. 360,000 compounds, 0.23% hits. AID 588692;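 active = mean luciferase reporter signal, scaled so untreated is 0 and the glycosylation-blocking control 100, at or above a set limit in every replicate; inconclusive = mean reaches the limit but not every replicate does; inactive = mean below the limit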;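 note: luciferase carries N-glycosylation sites so blocking glycosylation raises the light; 0% = median of neutral control wells and 100% = median of 100 nM tunicamycin wells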
# Wnt bcat act = activators of Wnt/beta-catenin signaling | Wnt/beta-catenin reporter cell assay, activator, plate reader | activation, % at 9.35 µM | 300,000 compounds, 1.2% hits; in the data active = activation above about 30%, passing the limit was not always enough; inconclusive = no clear call, values can overlap the other calls;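 note: 0% = neutral control wells and 100% = positive control wells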
# esBAF inh = inhibitors of esBAF chromatin remodeling in mouse ES cells. Bmi1-luciferase knock-in reporter, 24 h; 100% = twice the neutral-well signal. reporter increase, % at 12.5 µM. 350,000 compounds, 2% hits. AID 602393; in the data active = activation above about 40%; inconclusive = no clear call, values can overlap the other calls;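 note: 0% = median of the plate's neutral control wells and 100% = double that signal; a rise in the Bmi1 reporter signal indicates esBAF inhibition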
# Vif imaging = HIV Vif inhibition; AID 602346; inhibition, % at 7.49 µM; 340,000 compounds, 0.35% hits; HEK293T cells, Vif self-association by quenched fluorescence, imaging, 24 h; in the data active = inhibition above about 50%, passing the limit was not always enough; inconclusive = no clear call, values can overlap the other calls; inactive = below about 31%
# MITF TRPM1 HTS = activators of MITF-driven TRPM1 promoter activity in SK-MEL-5 cells. SK-MEL-5 TRPM1-promoter luciferase, 24 h; % of positive control, neutral wells = 0. activation, % at 12.5 µM. 300,000 compounds, 0.75% hits. AID 588334;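 active = mean activation of at least 80% with every replicate also reaching 80%; inconclusive = mean reaches 80% but some replicate falls short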;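 note: 0% = neutral control wells and 100% = parthenolide positive control wells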
# PfHsp90 yeast 2 = growth inhibition of yeast expressing Plasmodium Hsp90. S. cerevisiae expressing PfHsp90, BacTiter-Glo ATP, 48 h; yeast lacking PDR1 and PDR3 efflux regulators. inhibition, % at 9.4 µM. 310,000 compounds, 0.32% hits. AID 504621;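 active = every replicate shows inhibition above about 80%, whatever the replicate mean, limit read from the data; inconclusive = mean inhibition reaches the set limit but some replicate falls short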;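 note: 0% = DMSO neutral controls and 100% = 20 µM radicicol positive controls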
# * marks the source's active call; other numbers are inactive results; i = inactive; ? = inconclusive; · = no result shown.
SMILES,N-glyco inh,Wnt bcat act,esBAF inh,Vif imaging,MITF TRPM1 HTS,PfHsp90 yeast 2
Cc1nnc(SCc2ccc(F)cc2Cl)s1,-4,·,50*,-3,72,-11
COc1ccc(S(=O)(=O)Nc2ccc3c(c2)n(C)c(=O)n3C)cc1OC,?,1,0,9,-2,16
O=C(Nc1cccc(C(=O)O)c1)Nc1ccc2c(c1)OCO2,-6,-7,-69,2,-88,29
CCC1(CC)C(=O)NC(=O)NC1=NCCc1ccc(O)cc1,1,·,3,2,1,-27
N#C/C(=C\Nc1ccc2c(c1)OCCO2)c1nc2ccccc2[nH]1,-1,·,44*,·,77,9
CC(=O)Oc1cc(O)c2c(=O)c(OC(C)=O)c(-c3ccc(OC(C)=O)c(OC(C)=O)c3)oc2c1,-6,·,43*,-14,16,-8
CCOc1ccc(Nc2oc(-c3ccc(Cl)cc3)nc2C#N)cc1,6,?,67*,3,·,·
Cc1cccc(NC(=O)c2cc(-c3cc(C)ccc3O)n[nH]2)c1,-1,?,12,10,?,1
COc1cccc(NC(=S)Nc2cc(C)cc(C)n2)c1,-1,54*,?,-7,·,-18
COCCOCCOCCC(=O)NC1CC2CCC1(C)C2(C)C (stereo not given),2,·,-7,4,-9,·
Cc1cc(C)nc(/N=C(\N)Nc2cccc(OCc3ccccc3)c2)n1,20,13,·,-6,·,-1
CO[C@H](CN(C)C(=O)c1ccc2c(c1)OCO2)[C@@H](C)CN([C@H](C)CO)S(=O)(=O)c1ccc(C)cc1,·,·,-1,·,·,·
CCOC(=O)c1nn(-c2ccc(C)cc2)cc1O,-8,·,3,5,73,2
Cc1ccnc(NC(=O)COc2ccc3c(c2)CCC3)c1,-20,-19,53*,7,42,-26
COCCn1c(SCc2nc(N)nc(Nc3ccccc3C)n2)nc2ccccc2c1=O,10,-2,·,4,1,10
Cc1cc(-c2nnc(SCC(=O)Nc3ccc(Cl)cn3)n2N)n[nH]1,1,-1,-7,55*,7,-8
c1ccc(-c2cc(N3CCCCCC3)n[nH]2)cc1,-2,·,58*,16,2,-8
CCC(=O)Nc1ccc2c(c1)C(=O)N(C)C[C@H](OC)[C@H](C)CN(C(=O)Cc1cccnc1)[C@@H](C)CO2,·,·,1,·,·,·
Cc1nnc(-c2ccccc2)[nH]c1=O,3,-3,2,-10,-4,-1
COc1ccc(NC(=O)c2cc([N+](=O)[O-])ccc2O)cc1,-20,-4,·,1,-83,76*
CC(=O)C(C)Oc1ccc2c3c(c(=O)oc2c1C)CCCC3 (stereo not given),4,-9,58*,0,-10,-14
O=C(/C=C/c1ccc(F)cc1)N1CCN(c2ncccn2)CC1,-1,11,·,5,15,38
CCOC(=O)Cc1csc(NC(=O)c2ccc3ncsc3c2)n1,-2,22,52*,-2,2,-2
COc1ccc(NC(=O)/C(=C\c2ccc3c(c2)OCO3)NC(C)=O)cc1,0,47*,·,2,-1,-5
CCON1C(=O)C(C)(C)N(OCC)C(=O)C1(C)C,1,43*,·,-2,-9,2
SMILES,N-glyco inh,Wnt bcat act,esBAF inh,Vif imaging,MITF TRPM1 HTS,PfHsp90 yeast 2
CSc1nc2nc(-c3ccccc3)cc(=O)n2[nH]1,-3,·,0,3,-7,4
Cc1[nH]nc2c1C(c1ccc(-c3ccc(Cl)cc3)o1)C(C#N)=C(N)O2 (stereo not given),29*,-3,·,-1,3,1
Cc1cccc(N(C(=O)Cn2nnc3ccccc32)C(C(=O)NCc2ccco2)c2ccncc2)c1C (stereo not given),1,-1,15,1,9,16
Cc1ccnc(NC(=O)Nc2ccc(Br)cc2Cl)c1,-7,39*,·,4,17,0
CCn1c(SCC(=O)c2ccccc2)nnc1-c1cnccn1,2,36*,50*,-18,·,24
CCn1c(CNc2ccc(Cl)cc2)nnc1SCc1ccccc1,-4,2,·,-9,-12,93*
Cc1ccc(-c2cc(C(F)(F)F)c(C#N)c(SCCC#N)n2)o1,2,·,-16,9,-25,-18
Cc1ccc(/C=C/C(=O)c2ccccc2)cc1,14,·,15,12,97*,·
CCCCCCCCCCCCCCCC[N+](C)(C)CCl,-7,-4,·,14,·,105*
CCOC(=O)Nc1ccc2c(CN3CCN(S(=O)(=O)c4ccccc4F)CC3)cc(=O)oc2c1,-1,0,-10,-1,-1,-13
CC(=O)Nc1cccc(-c2nnc(-c3ccccc3)o2)c1,0,35*,?,-14,·,·
C=CCc1ccccc1OCC(O)CN1CCN(Cc2ccc3c(c2)OCO3)CC1 (stereo not given),-2,-2,6,-4,-9,-1
CC1=NN(C(N)=S)C(=O)C1N=Nc1ccc(F)cc1 (stereo not given),-3,21,68*,1,63,14
O=C(NCC1COc2ccccc2O1)C1CCCN(S(=O)(=O)c2cccc3nsnc23)C1 (stereo not given),-1,-8,-6,-9,-9,-9
Cc1ccc2[nH]c(C(=O)N3CCCCC3)cc2c1,2,13,58*,-6,44,2
c1ccc2c(c1)NC1(CCCCCC1)n1c-2nc2ccccc21,1,·,46*,-3,·,-16
CC(C)C(=O)Nc1nc2cc3c(cc2s1)OCO3,-4,29,68*,4,·,4
COc1ccc(-n2nc3ccc(N)cc3n2)cc1,-4,-1,-59,-4,·,·
CN1CCN(c2ccc(NC(=S)NC(=O)/C=C/c3ccco3)cc2)CC1,-11,0,45*,-6,43,4
CCOC(=O)Nc1oc2ccccc2c(=O)c1CN1CCOCC1,-1,·,2,54*,-7,-6
CCOc1ccc(-c2noc(-c3ccncc3)n2)cc1OCC,3,2,11,0,·,-10
O=C(Nc1ccccc1Cl)NC1CCCCCCC1,-3,16,59*,-7,53,-7
Cc1ccc(Nc2nc(C)cs2)cc1,-4,58*,20,10,55,-7
C/C(=N\NC(=O)c1cc(C)[nH]n1)c1cccs1,-9,35*,-16,25,19,-11
COc1ccccc1C(=O)NC(=O)COC(=O)c1cccc(C)c1O,-1,1,6,-4,1,7
CC1CCc2c(sc(/N=C/c3ccco3)c2C(N)=O)C1 (stereo not given),0,45*,·,-3,·,-10
